The text below walks through data of PubChem BioAssay AID504848 (National Center for Advancing Translational Sciences (NCATS), 2011).

Molecules are shown by their SMILES. Screen size: about 2,300 compounds; about 1,400 (61%) were called active. Another 29% or so got no clear call; they are omitted. Calls follow the shape of the dose curve; as a rule, active = well fitted inhibition curve with a large enough effect; inconclusive = small, poorly fitted or top-dose-only effect, or effect the other way; inactive = no such curve, though single readings can be large or run the other way. So high a share suggests a set chosen from earlier hits. The list shows a part of the results.
% is scaled to controls: 0 for no effect and ±100 for the full control effect; potency is read from the fitted curve at half-maximal effect.

The experiment is described as follows: Confirmation screen for delayed death inhibitors of the malarial parasite plastid, 96 hour incubation. Also: nearly all actives have a fitted effect of over 60% in size. Particulars: P. falciparum luciferase growth in erythrocytes; series mostly up to 28.7 µM; activity change, negative = inhibition: at the top concentration. The method in brief:
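Two-generation (96 h, 37 C) exposure of P. falciparum carrying an integrated firefly luciferase reporter in erythrocytes, 0.1% parasitemia and 2% hematocrit final, Albumax-supplemented RPMI. Luminescence decrease measures growth inhibition.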
In the case of `COc1ccc(Cc2nc3ccc(C(=O)NCCc4ccccn4)cc3o2)cc1OC`, the Potency is 11.2 µM (active).

Consider `COc1ccc(CN(CCC(c2ccccc2)c2ccco2)C(=O)c2ccco2)cc1` (stereo unspecified), for which the Potency is 8.91 µM (active).

Turning to `CCC(CC)N1CCN(Cc2nc3ccc([N+](=O)[O-])cc3c(=O)n2-c2ccccc2F)CC1`, the “activity change, negative = inhibition” value is -22.7% (inactive).

For the compound `CS(=O)(=O)c1ccc(-c2nnc(NC(=O)c3ccc(S(=O)(=O)N4CCCC4)cc3)o2)cc1`, the Potency is 15.8 µM (active).

Take `C[N+]1(CCCCSc2ccc(O)cc2)CCCCC1`: the Potency was 4.47 µM (active).

`COc1cccc(NC(=O)[C@H](Cc2c[nH]c3ccccc23)NC(=O)[C@@H]2Cc3ccccc3CN2)c1`: the Potency was 12.6 µM (active).

`Cc1ccc2c(c1)cc(C(=O)NCc1ccccc1)n2C`: the “activity change, negative = inhibition” value was 5.14% (inactive).

Take `COc1ccc(C(=O)/C=C/c2cccnc2)c(OC)c1`: the Potency was 3.55 µM (active).

Regarding `CCCN1CCc2c(sc3nc(SCC)n(-c4ccc(OC)cc4)c(=O)c23)C1`, the Potency is 0.316 µM (active).

Turning to `CCCNC(=O)c1ccc(S(=O)(=O)c2ccc(OC)cc2)c([N+](=O)[O-])c1`, the Potency was 5.01 µM (active).

Regarding `COC(=O)C1=C(C)Nc2ncnn2C1c1ccccn1` (stereo unspecified), the “activity change, negative = inhibition” value was -14% (inactive).

As for `CCc1ccc(/C=N/n2c(C)cc(C)c(C#N)c2=O)cc1`, the Potency was 6.31 µM (active).

On to `Cn1c(=O)c([N+](=O)[O-])c(-n2ccnc2)c2ccccc21`, for which the Potency was 14.1 µM (active).

For the compound `CC1(C)COC(/C=C/c2cccc([N+](=O)[O-])c2)=N1`, the Potency was 8.91 µM (active).

Consider `Cc1ccc(OCC(=O)NNc2c3ccccc3nc3ccccc23)cc1`, for which the Potency is 6.31 µM (active).

In the case of `Cc1c(O)ccc2c(CN(C)Cc3ccccc3)cc(=O)oc12`, the Potency was 12.6 µM (active).

Consider `Cc1ccc(-n2nnnc2SCC(=O)Nc2ccccc2-c2ccccc2)cc1C`, for which the “activity change, negative = inhibition” value is -17% (inactive).

For `COc1ccccc1/C=C/C(=O)/C=C/c1ccccc1O`, the Potency is 1 µM (active).

For `CCOc1ccc(S(=O)(=O)N2CCN(C(=O)CCOc3ccccc3C)CC2)cc1`, the Potency was 11.2 µM (active).

Consider `N#C/C(=C\c1c(Oc2ccccc2Cl)nc2ccccn2c1=O)C(=O)NC1CCS(=O)(=O)C1` (stereo unspecified), for which the Potency was 12.6 µM (active).

As for `CCc1cc(SC#N)ccc1N`, the Potency is 8.91 µM (active).

For the compound `CCOC(=O)C(=Cc1ccccc1OC)C(=O)OCC`, the Potency is 12.6 µM (active).

As to `Cc1cccc[n+]1CC(=O)Nc1ccc([N+](=O)[O-])cc1`, the Potency was 12.6 µM (active).

Turning to `COc1cccc2sc(Nc3nnc(-c4ccccc4Cl)o3)nc12`, the “activity change, negative = inhibition” value is -105% (inactive).

As to `O=c1c(Cl)c(Cl)cnn1Cc1nnc(-c2ccc(Cl)cc2)o1`, the Potency is 12.6 µM (active).

As to `O=S1(=O)C=C(Sc2nc3cc(Cl)ccc3o2)c2ccccc21`, the Potency was 4.47 µM (active).

For the compound `O=c1oc2ccccc2c(O)c1CN1CCCCC1`, the “activity change, negative = inhibition” value is 0.904% (inactive).

On to `Cc1cc(C)cc(NC(=O)C2C3C=CC4(O3)C2C(=O)N(CCCN2CCCC2)C4C(=O)NC2CCCC(C)C2C)c1` (stereo unspecified), for which the Potency was 12.6 µM (active).

On to `Cc1coc2cc3oc(=O)c(CCC(=O)NCCCn4ccnc4)c(C)c3cc12`, for which the Potency is 12.6 µM (active).

Take `CCS(=O)(=O)N1Cc2ccccc2CC1C(=O)Nc1cccc(OC)c1` (stereo unspecified): the “activity change, negative = inhibition” value is 11% (inactive).

As to `COc1ccccc1N1CCN(CCCCN2C(=O)C3CCCCN3C2=O)CC1` (stereo unspecified), the Potency is 12.6 µM (active).

For `CCOC(=O)/C=C/C(=O)Nc1ccc(S(=O)(=O)N(C)c2ccccc2)cc1`, the Potency is 10 µM (active).

Regarding `CSc1ccccc1OCc1cc(C(=O)N(C)CCc2c(C)n[nH]c2C)no1`, the Potency was 10 µM (active).

Regarding `O=C(Nn1c(-c2ccccc2)nc2ccccc2c1=O)c1ccco1`, the “activity change, negative = inhibition” value is 22.9% (inactive).

As to `CCOC(=O)c1ccc(Nc2nc(=O)c3cccnc3s2)cc1`, the “activity change, negative = inhibition” value was 4.59% (inactive).

Take `CCc1noc(C)c1C(=O)N1CCC(CCC(=O)Nc2cccc(C)c2)CC1`: the Potency is 6.31 µM (active).

On to `C=CCN(c1ccccc1)S(=O)(=O)c1cccc(C(=O)N2CC(C)CC(C)C2)c1` (stereo unspecified), for which the Potency was 12.6 µM (active).

On to `COCCN(C(=O)c1ccccc1F)c1nnc(-c2ccc(OC)cc2)s1`, for which the Potency is 7.08 µM (active).

Turning to `CCn1cc(C(=O)O)c(=O)c2cc(F)c(N/N=C/c3ccccc3)cc21`, the Potency was 10 µM (active).

As to `CO[C@@H]1[C@@H](OC2OC(C)C(OC3CC(C)(O)C(OC(=O)CC(C)C)C(C)O3)C(N(C)C)C2O)[C@@H](CC=O)C[C@@H](C)C(=O)/C=C\C2O[C@H]2C[C@@H](C)OC(=O)C[C@H]1OC(C)=O` (stereo partly specified), the Potency was 1.78 µM (active).

With `CCn1c(SCC(=O)Nc2ccc(C)cc2)nc2sc3c(c2c1=O)CCN(C)C3`, the Potency was 0.708 µM (active).

Regarding `Cc1ccc(NC(=O)CSc2nc3ccccc3c(=O)n2CCCN2CCCCC2)cc1Cl`, the Potency is 6.31 µM (active).

Turning to `CCc1nn2c(=O)cc(COc3cccc(NC(=O)c4ccco4)c3)nc2s1`, the Potency is 10 µM (active).

As for `CC(C)c1ccc(C(=O)Nc2nnc(S(=O)(=O)N3CCOCC3)s2)cc1`, the Potency was 12.6 µM (active).

As to `CCCCCCCNC(=O)C1(CC2CC(c3ccc(Cl)cc3)=NO2)CCN(C(=O)C2CCCC2)CC1` (stereo unspecified), the Potency is 10 µM (active).

As to `CCOc1ccc(CNC(=O)c2cc3oc4ccccc4c3n2C)cc1`, the “activity change, negative = inhibition” value is 12.8% (inactive).

Take `O=C(C1=C[C@@H](c2csc3ccccc23)C[C@@H](OCCCCO)O1)N1CCN(Cc2ccc3c(c2)OCO3)CC1`: the Potency is 3.98 µM (active).

In the case of `Cc1nc(SC(C)C(=O)NCC2CCCO2)c2cc(-c3ccccc3)sc2n1` (stereo unspecified), the Potency is 11.2 µM (active).

For the compound `Cc1cc(C)n2nc(SCC(=O)N3CCN(c4ccc(F)cc4)CC3)nc2n1`, the Potency is 12.6 µM (active).

For the compound `O=C(Nc1ccon1)c1nc[nH]c1C(=O)NCc1ccccc1`, the Potency is 7.94 µM (active).

Take `COc1cccc(C(=O)NC2CC(C)(C)Cc3c2cnn3-c2cccc(F)c2)c1OC` (stereo unspecified): the Potency is 12.6 µM (active).

For the compound `Cn1nnnc1Sc1ncnc2scc(-c3cccs3)c12`, the Potency was 8.91 µM (active).

As to `CCN(CC)S(=O)(=O)c1ccc(C2=NOC3(C2)N(C)c2ccccc2C3(C)C)cc1` (stereo unspecified), the Potency is 12.6 µM (active).

In the case of `C[C@H]1[C@@H](OC(=O)CCC(=O)O)OC2OC3(C)CC[C@H]4[C@H](C)CC[C@@H]1[C@@]24OO3` (stereo partly specified), the Potency was 0.0355 µM (active).

`CCCCNC(=O)c1onc(CSc2ccccc2C)c1C(=O)O`: the “activity change, negative = inhibition” value is -24.1% (inactive).

For the compound `Brc1ccc2[nH]c3c(c2c1)CCC3`, the “activity change, negative = inhibition” value was 5.44% (inactive).

Take `Brc1ccc(/C=N/Nc2ncnc3c2cnn3Cc2ccccc2)cc1`: the Potency is 3.55 µM (active).

Consider `COc1ccc(NC(=O)N2CCCc3cc(C)ccc32)c(OC)c1`, for which the Potency was 12.6 µM (active).

Regarding `Cn1c(=O)oc2cc(S(=O)(=O)NCCC(=O)NCc3ccc(F)cc3)ccc21`, the Potency is 12.6 µM (active).

In the case of `COc1ccc(/C=C/C(=O)c2ccccc2)cc1Cn1nnc2ccccc21`, the Potency was 6.31 µM (active).

On to `CCCSc1ccc(-c2nn(-c3ccccc3)cc2/C=C(/C#N)C(=O)NCCCOC)cc1`, for which the Potency is 4.47 µM (active).

Turning to `O=C(CCN1C(=O)/C(=C/c2ccccc2Cl)SC1=S)N1CCOCC1`, the Potency is 10 µM (active).

Consider `Cc1ccc(C2C3=C(CC(C)(C)CC3=O)N=C3c4ccccc4C(=O)C32)cc1` (stereo unspecified), for which the Potency was 7.08 µM (active).

For `CCN1C(=O)[C@@H]2Cc3c([nH]c4ccccc34)C(c3ccc(OC)cc3)N2C1=S` (stereo partly specified), the Potency is 11.2 µM (active).

On to `CC1CCCN(c2ccc(F)cc2N)C1` (stereo unspecified), for which the Potency is 8.91 µM (active).

For `CCOC(=O)CNC(c1ccccc1)c1cc(Br)ccc1NC(=O)CCN1CCOCC1` (stereo unspecified), the Potency was 11.2 µM (active).

With `COc1ccc(C)cc1S(=O)(=O)N1CCN(S(=O)(=O)c2cc(C(=O)O)ccc2C)CC1`, the Potency is 8.91 µM (active).

As for `Cc1oc2c(c1C(=O)N1CCOCC1)C(=O)c1ccccc1C2=O`, the Potency is 1.58 µM (active).

As for `O=C(NC1CCCCC1)c1ccc(CS(=O)Cc2ccccc2Cl)o1` (stereo unspecified), the Potency was 12.6 µM (active).

Take `CCc1nc(SCC(=O)Nc2ccc(N(C)C)cc2)n[nH]1`: the Potency is 2.82 µM (active).

Consider `CCNc1ccc(Br)cc(C(=O)/C=C/c2c(Cl)cccc2Cl)c1=O`, for which the Potency is 7.08 µM (active).

On to `NC(=O)c1ccc(NC(=O)C#Cc2ccccc2)cc1`, for which the Potency was 1 µM (active).

`CN(C)c1ccc(S(=O)(=O)N2CCCCC2)cc1NC(=O)C1=NN(c2ccccc2)C(=O)CC1`: the Potency is 3.55 µM (active).

`Cc1nnc(N2CCCC(C(=O)NCc3cccc(F)c3)C2)c2nn(-c3ccccc3)c(C)c12` (stereo unspecified): the Potency is 12.6 µM (active).

With `CCC(=O)NCCc1cc2ccc(C)cc2[nH]c1=O`, the “activity change, negative = inhibition” value was 1.76% (inactive).

Regarding `Cc1cccc(NCc2cccc3ccccc23)n1`, the Potency was 14.1 µM (active).

For the compound `COc1ccccc1/C=C/C(=O)c1ccccc1`, the Potency is 14.1 µM (active).

Consider `Cc1[nH]c2ccccc2c(=O)c1C(=O)/C=C/c1ccccc1`, for which the Potency is 3.55 µM (active).

For the compound `CC(C)NS(=O)(=O)c1ccc(NC(=S)NC(=O)c2ccc(-c3ccccc3)cc2)cc1`, the Potency was 5.01 µM (active).

Turning to `COc1cccc(-c2ccc3ncnc(NCc4cccs4)c3c2)c1`, the Potency is 5.01 µM (active).

In the case of `COc1ccc(N(CC(=O)N/N=C/c2cccnc2)S(=O)(=O)c2ccccc2)c(OC)c1`, the Potency is 6.31 µM (active).

In the case of `CCc1ccc(-c2nc3ccc(Br)cc3c(C(=O)O)c2C)s1`, the “activity change, negative = inhibition” value is -11.4% (inactive).

On to `Cc1c(CC(=O)N2C[C@H]3C[C@@H](C2)c2cccc(=O)n2C3)c(=O)oc2cc3occ(C(C)(C)C)c3cc12`, for which the Potency was 12.6 µM (active).

`Cc1ccccc1C(=O)N1CCN(c2ccc(NC(=O)c3ccc([N+](=O)[O-])o3)cc2)CC1`: the Potency was 6.31 µM (active).

For `O=[N+]([O-])c1cccc(-c2c[n+]3c(n2-c2ccccc2)SCC3)c1`, the Potency was 1.78 µM (active).

On to `CC[C@H]1OC(=O)[C@H](C)[C@@H](O[C@H]2C[C@@](C)(OC)[C@@H](O)[C@H](C)O2)[C@H](C)[C@@H](O[C@@H]2O[C@H](C)C[C@H](N(C)C)[C@H]2O)[C@](C)(O)C[C@@H](C)CN(C)[C@H](C)[C@@H](O)[C@]1(C)O`, for which the Potency was 0.631 µM (active).

For the compound `CCN(CC(=O)Nc1c(F)cccc1F)C(=O)c1ccc(S(=O)(=O)NCc2ccco2)cc1`, the “activity change, negative = inhibition” value was -12.1% (inactive).

For `CCOC(=O)C1(Cc2cccc(Cl)c2)CCCN(C(=O)C(C)(C)C)C1` (stereo unspecified), the Potency is 15.8 µM (active).

For `CC(C)C(=O)N1CCN(c2ccc(NC(=O)c3ccco3)cc2Cl)CC1`, the Potency is 6.31 µM (active).

Turning to `COc1cccc(NC(C)C(=O)Nc2cc([N+](=O)[O-])ccc2Cl)c1` (stereo unspecified), the Potency is 3.16 µM (active).

`CC1(C)Cc2nc(-c3ccccc3)nc(SCC(O)CO)c2CO1` (stereo unspecified): the Potency was 12.6 µM (active).
